PrP UTR inh: inhibition of PrP 5' UTR reporter expression. cell-based PrP 5' UTR mRNA reporter, plate reader. inhibition, % (no concentration beside the values). 0.35% of 340,000 active; in the data active means inhibition above about 52%; further: 0 = median of the neutral control wells
Mtb FBA inh: inhibitors of M. tuberculosis fructose-bisphosphate aldolase. inhibition, % at 1 µM. purified M. tuberculosis FBA, fluorescence read-out. P9WQA3. 2.3% of 360,000 active;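 further: 0% = vehicle and 100% = reference inhibitor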
Target sequence (P9WQA3 whole entry, looked up): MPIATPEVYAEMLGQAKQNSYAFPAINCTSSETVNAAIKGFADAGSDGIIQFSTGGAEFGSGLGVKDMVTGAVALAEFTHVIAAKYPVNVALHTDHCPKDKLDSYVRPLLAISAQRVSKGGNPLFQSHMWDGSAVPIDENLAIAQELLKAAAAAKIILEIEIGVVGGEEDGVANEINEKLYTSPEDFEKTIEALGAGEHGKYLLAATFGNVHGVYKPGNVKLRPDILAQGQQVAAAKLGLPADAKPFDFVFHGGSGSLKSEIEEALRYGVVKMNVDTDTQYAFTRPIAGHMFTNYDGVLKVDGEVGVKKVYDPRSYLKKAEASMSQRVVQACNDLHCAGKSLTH
PfHsp40 rescue: rescue of PfHsp40-mediated yeast toxicity; S. cerevisiae expressing PfHsp40, growth rescue, ATP luminescence; growth rescue, % at 12.5 µM; 0.68% of 340,000 active; AID 504582; in the data active means growth rescue above about 28%, passing the limit was not always enough;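 further: yeast W303a lacking pdr1 and pdr3 grown in galactose medium; growth measured after three days at 30 °C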
PrPC TRFRET: reduces human prion protein on the cell surface; P04156; cell surface PrPC, TR-FRET read-out; inhibition, % at 13.8 µM; 0.43% of 370,000 active; AID 720596; in the data active means inhibition above about 24%; further: 0% = median of the test wells and 100% = reference compound wells
GDH-TPI counter-1: inhibits GDH-TPI coupling enzymes, artifact for Mtb FBA screen; GDH-TPI coupled enzyme counterscreen, NADH absorbance; 1.2% of 360,000 active; inhibition, % at 4.8 µM; AID 588335; in the data active means inhibition above about 30%;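 further: 0% = DMSO wells and 100% = wells lacking the enzyme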
BJeLR viability: kills HRASV12-expressing BJeLR cells | BJeLR (HRASV12) viability, CellTiter-Glo ATP luminescence, 48 h | AID 1554 | 0.17% of 300,000 active | inhibition, % (no concentration beside the values); in the data active means inhibition above about 50%
Mtb FBA confirm: confirmation of M. tuberculosis fructose-bisphosphate aldolase inhibitors | shares compounds with Mtb FBA inh | purified M. tuberculosis FBA, fluorescence read-out | 78% of 5,600 active | AID 651616 | inhibition, % at 1 µM;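 further: 0% = vehicle wells and 100% = reference inhibitor wells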
GDH-TPI counter-2: GDH-TPI inhibition counter-screen for FBA inhibitors; GDH-TPI coupled enzyme counterscreen, fluorescence; AID 652141; shares compounds with Mtb FBA inh; inhibition, % at 1 µM; 81% of 5,600 active; in the data active means inhibition above about 10%
GDH-TPI DR: inhibits GDH-TPI coupling enzymes in dose response; shares compounds with Mtb FBA inh; GDH-TPI coupled enzyme assay, fluorescence, artifact counterscreen; IC50, µM; 79% of 170 active; call rule not given here
Starred values were filed as active, the others as inactive; / = no result shown; + = active, no number. Shown are actives, neighbours in structure and some others; about 4.5% of the full set was active somewhere. Unless noted, no stated cut-off is given here; in the data, active means inhibition above about 27%; inactive means the rest.

SMILES	PrP UTR inh	Mtb FBA inh	PfHsp40 rescue	PrPC TRFRET	GDH-TPI counter-1	BJeLR viability	Mtb FBA confirm	GDH-TPI counter-2	others
O=C(Nc1c(-c2ccc(C(F)(F)F)cc2)nc2ncccn12)C1CC1	/	/	/	-3	/	/	/	/
CCC(C)Sc1ccc(-c2nc3ccc(C)cn3c2NCc2ccccc2)cc1 (stereo not given)	-7	38*	0	2	15	/	94*	75*
COc1ccc(-c2c(Cc3ccccc3)nc(NC(=O)c3ccccc3F)n2C)cc1	/	/	/	1	/	/	/	/
COC(=O)c1cc(-c2c(C)oc3cc(OC)ccc3c2=O)c(C)o1	5	-3	-2	3	-7	/	/	/
COc1cc2cc(C(=O)O)[nH]c2c(OC)c1OC	7	35*	0	-6	-12	-8	112*	74*
CSc1nc2c(cc1C#N)CCC2	-38	0	3	5	2	8	/	/
Cc1ccc(-n2ncc3c(=O)n(CC(N)=O)cnc32)cc1C	-26	2	16	6	-4	-3	/	/
CC1=CC2(C(Cc3ccccc3)N(CC3CC3)C(=NC(=O)c3ccccc3)N2C(=O)OCc2ccccc2)n2c(=O)n(-c3ccccc3)c(=O)n2C1 (stereo not given)	/	/	/	2	/	/	/	/
COc1cc2nc(NC(=O)c3ccc(F)cc3Cl)sc(=O)c2cc1OC	-18	2	0	/	12	-6	/	/
Cc1ccc(C(=O)N/N=C\c2cc3c(cc2Br)OCO3)cn1	-23	-3	-2	2	10	1	/	/
COc1ccccc1NC(=O)CSc1nc2c(oc3ccccc32)c(=O)n1C	-7	2	1	3	-1	8	/	/
COCCCn1c(C(=O)Nc2ccc3c(c2)OCO3)cc2c(=O)n3cccc(C)c3nc21	/	2	/	-4	12	/	/	/
O=C1CCC[C@H]2C[C@H](NCc3ccc(Cl)c(Cl)c3)CC[C@]23CCCN13	/	/	/	-1	/	/	/	/
CN1C2=NC(c3ccc4ccccc4c3)CC(=O)N2/C(=C\c2ccccc2)C1c1ccccc1C(F)(F)F (stereo not given)	/	/	/	2	/	/	/	/
CCOc1ccc(-c2cc(C(=O)NCCCN3CCN(CC)CC3)c3ccccc3n2)cc1	-26	46*	-1	-18	22	0	61*	48*
COC(=O)c1c(C)nc(C)c2c(=O)oc3ccccc3c12	-4	2	-2	-5	5	4	/	/
CCc1cc(=O)oc2cc(C)cc(OCC(=O)NCc3ccncc3)c12	-36	49*	-1	4	7	16	161*	137*
CCCn1c(CCC(=O)O)ccc1-c1ccc(OC)cc1	-1	30*	0	8	-1	-2	+	+
CCOc1ccc(C2SCC(=O)N2c2c(C)n(C)n(-c3ccccc3)c2=O)cc1 (stereo not given)	-22	96*	2	10	0	4	3	-4
COc1ccc(-c2cc3cc4c(cc3cn2)OCO4)cc1	-7	20	2	6	6	/	/	/
COCCn1nnnc1C(c1ccccc1OC)N1CCN(c2ccccc2)CC1 (stereo not given)	2	40*	0	-1	-2	-9	60*	41*
COc1cccc(-c2ccc(C#N)c(SCC(=O)NCCc3cccc(Cl)c3)n2)c1	-9	11	-1	-4	25	-9	/	/
COCCOCCn1c(/C=C/c2ccccc2)nc2ccccc21	-50	28*	-1	-2	15	15	-4	-4
Cc1ccc(NC(=O)Cn2c(/C=C/c3ccccc3)nc3ccccc32)cc1C	-6	29*	0	3	10	-7	68*	53*
O=C(NCCc1ccccc1)c1cc(=O)[nH]c2ccccc12	-13	14	-1	2	6	16	/	/
SMILES	PrP UTR inh	Mtb FBA inh	PfHsp40 rescue	PrPC TRFRET	GDH-TPI counter-1	BJeLR viability	Mtb FBA confirm	GDH-TPI counter-2	others
CCCCn1c(NS(=O)(=O)c2ccccc2)c(C(=O)OCC)c2nc3ccccc3nc21	-9	53*	-1	-4	16	4	194*	151*
c1ccc(-c2sc3ccccc3c2-c2ccc(OCCN3CCCCC3)cc2)cc1	-7	1	0	-1	12	/	/	/
CCCN1C(=O)c2ccccc2NC1c1ccc(Cl)cc1 (stereo not given)	-5	60*	0	-1	11	0	132*	107*
COC(=O)c1cnn(-c2ccc(Cl)cc2)c1/C=N/NC(N)=S	-19	45*	0	-25	18	-11	67*	35*
CCOC(=O)CSc1nc(-c2ccncc2)ccc1C#N	-77	14	0	-20	20	-2	/	/
CN1CCN(C(=O)CSc2nc(-c3cccs3)ccc2C#N)CC1	-30	50*	0	-7	28	2	+	+
COC(=O)[C@H]1C[C@@]2(N3CCCC3)c3ccccc3N[C@H]2N1S(C)(=O)=O	/	/	/	-3	/	/	/	/
Cc1cccc(C2NC(c3cccc(C)c3)C([N+](=O)[O-])C(C)(C)C2[N+](=O)[O-])c1 (stereo not given)	-15	-1	-2	9	0	-22	/	/
O=c1[nH]cnc2nc(-c3ccccc3)c(-c3ccccc3)nc12	-35	50*	1	-22	10	-2	8	3
COc1ccc(-n2c(SCC(=O)Nc3ccccc3-c3ccccc3)nnc2-c2ccco2)cc1	/	/	/	-3	/	/	/	/
COc1ccc(OC)c(C2C(C(=O)c3cc4ccccc4o3)=C(O)C(=O)N2c2cc(C)on2)c1 (stereo not given)	-11	0	1	7	17	-2	/	/
Cc1nn(CCc2nn[nH]n2)c2nc(-c3ccccc3)cc(C(F)(F)F)c12	-5	40*	-2	13	5	-10	+	164*
CCOC(=O)c1oc2cccc(OCC(O)CNC(C)C)c2c1C (stereo not given)	-14	91*	0	-2	8	4	11	-4	GDH-TPI DR=1.5*
CCN(CC)C(=O)c1cc2c(=O)n3cccc(C)c3nc2n1C	-13	57*	-1	2	21	-4	122*	107*
CN(C)C(CNC1CC(C)(C)NC(C)(C)C1)c1cccc(F)c1 (stereo not given)	-27	-3	-2	2	-3	-14	/	/
COc1cc2c(cc1OC)C(C)N(C(=O)c1cc3c(s1)-c1ccccc1OC3)CC2 (stereo not given)	-10	59*	-1	7	19	0	37*	33*
Cc1cc(NC(=O)c2ccc(NS(=O)(=O)c3ccccc3)cc2)no1	/	/	/	3	/	/	/	/
Nc1ccc2nc3n(c(=O)c2c1)CCC3	1	110*	1	-7	9	-6	4	1
CC(C)C[C@H]1COc2cc(Br)ccc2S(=O)(=O)N1Cc1cn(CCC2OCCCO2)nn1	/	/	/	1	/	/	/	/
O=C1c2cccc3cccc(c23)C(=O)N1CC1CCCO1 (stereo not given)	-13	31*	-2	-26	10	-5	52*	28*

Source: PubChem BioAssay (several laboratories)
